Hit rate of the full screen: of about 220,000 compounds, about 530 (0.24%) were called active. For the sample, actives were picked, then their nearest neighbours and some compounds at random. Results with a measured potency or affinity are listed apart. Unmarked numbers belong to inactive results. No stated cut-off is given here; in the data, active means inhibition above about 13%; inconclusive means no clear call, values can overlap the other calls; inactive means below that.
target: Bifunctional protein GlmU (Mycobacterium tuberculosis (strain ATCC 25618 / H37Rv)) (UniProt P9WMN3); assay: inhibition of mycobacterial GlmU enzyme – biochemical, glucosamine-1-phosphate acetyltransferase (AID 1376);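 further: 0% = complete reaction with vehicle and 100% = reaction without substrate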; details: M. tuberculosis GlmU acetyltransferase enzyme assay; stronger effect = higher value;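 tested at 30 µM in the primary screen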
Sequence (P9WMN3 whole entry, looked up): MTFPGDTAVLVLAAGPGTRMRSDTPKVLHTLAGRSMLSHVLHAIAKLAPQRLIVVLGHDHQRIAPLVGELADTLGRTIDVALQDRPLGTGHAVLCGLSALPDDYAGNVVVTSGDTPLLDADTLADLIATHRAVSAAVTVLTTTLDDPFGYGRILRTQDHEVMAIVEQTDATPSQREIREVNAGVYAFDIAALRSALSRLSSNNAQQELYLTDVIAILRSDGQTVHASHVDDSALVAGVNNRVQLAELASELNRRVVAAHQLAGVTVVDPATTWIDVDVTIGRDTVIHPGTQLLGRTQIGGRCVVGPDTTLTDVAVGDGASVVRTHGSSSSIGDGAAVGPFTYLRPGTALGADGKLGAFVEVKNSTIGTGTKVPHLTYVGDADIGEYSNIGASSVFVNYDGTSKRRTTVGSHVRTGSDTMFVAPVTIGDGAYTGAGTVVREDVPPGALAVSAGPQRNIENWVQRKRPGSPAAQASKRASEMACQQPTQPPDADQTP

Compound | inhibition
COC1=C(OC)C(=O)C(CCCCCCCCCCO)=C(C)C1=O | -5.02%
CC1Oc2ccccc2C=C1/C=N/Nc1ccc(C(=O)O)cc1 (stereo not drawn) | 4.4%
COc1ccc(C/C(C)=N/NC(=S)Nc2ccccc2F)cc1 | -0.55%
O=C(c1ccccc1)c1ccccc1C(=O)N1CCOCC1 | -1.73%
CC(=O)c1ccc(NC(=O)CSc2nnc(-c3ccco3)c(-c3ccco3)n2)cc1 | 9.28%
Clc1nssc1=Nc1ccc(Br)cc1 | 18%
CCC(=O)NC1=C(Cl)C(=O)C(NC(=O)CC)=C(Cl)C1=O | 15.5% (active)
COc1ccc(-c2noc3c2-c2nc(-c4ccc(C)cc4)sc2CC3)cc1 | 6.62%
CCn1cc(/C=C2/SC(=S)NC2=O)c(C)n1 | 13.2% (active)
O=C1CCN(Cc2ccccc2)S(=O)(=O)c2ccccc21 | 1.98%
Cc1ccc(C(=O)Nc2ccc(C(=O)O)cc2)cc1S(=O)(=O)NCc1ccccc1 | -0.6%
Oc1ccc(NCc2ccccc2OCc2ccccc2)cc1 | 1.63%
CC(Cc1ccsc1)NC(=O)CCc1nnc(COc2ccccc2)o1 (stereo not drawn) | -0.64%
CC1CCc2sc(C(=O)OCC(=O)NCc3ccccc3)cc2C1 (stereo not drawn) | -4.45%
CCC(C)(C)n1nnnc1CN1CCC(n2c(C)nc3cc(C(F)(F)F)ccc32)CC1 | 2.13%
CN1CCN(c2ccc([N+](=O)[O-])c(Sc3nncn3C)c2)CC1 | -2.97%
CCCS(=O)(=O)N1CCC(C(=O)N2CCN(Cc3ccccc3)CC2)CC1 | 30.1% (active)
Cc1ccc(N2C(=O)c3ccccc3C2C(=O)c2ccc(O)cc2O)cc1 (stereo not drawn) | 13.2% (active)
Cc1cc(C)c2nc(SCCc3ccccc3)nc(C)c2c1 | 6.08%
CCCN1C(=O)c2cc(C(=O)Nc3ccc(OC)cc3OC)ccc2C1Nc1ccc(OC)cc1OC (stereo not drawn) | -6.94%
Cc1ccc(S(=O)(=O)Nn2c(O)c(C=C3N=c4ccccc4=N3)sc2=S)cc1 | 0.22%
Cc1ccc(NC(=S)N/N=C2\CC3CC=CC23)c(C)c1 (stereo not drawn) | 2.83%
Cc1cc(C)c2c(=O)n(CC(=O)N3CCC(N4CCCCC4)CC3)sc2n1 | -2.82%
Cc1cc(N2CCN(C(=O)c3ccco3)CC2)n2nc(-c3cccc(Cl)c3)cc2n1 | 14.1% (active)

Compound | inhibition
Cc1nc2cccc(C(=O)NC3CCCCC3)c2o1 | 14.4% (active)
COC(=O)c1ccc(OCC(=O)c2ccccc2)cc1 | 2.96%
O=S(=O)(c1ccc(-c2nc3ccccc3s2)cc1)N1CCCC1 | 2.5%
CCOc1ccc(/C=C2\SC(=S)NC2=O)cc1OC | 0.99%
O=CC(Br)P(=O)(N1CCOCC1)N1CCOCC1 (stereo not drawn) | 13.9% (active)
CC1Cc2ccccc2N1C(=O)C1CCCN(S(=O)(=O)c2cccc3cccnc23)C1 (stereo not drawn) | -0.65%
Clc1ccc(Cn2nc(-c3ccccc3)nc2-c2ccccc2)cc1 | 7.14%
O=C(Nc1ccccc1)c1nnsc1S(=O)(=O)c1ccc(Cl)cc1 | 6.59%
O=C(N/N=C/c1ccc([N+](=O)[O-])o1)c1cc2c(ccc3ccccc32)o1 | -4.6%
Cc1ccc2c(c1)C1C=CCC1C(C(=O)NCCCN1CCOCC1)N2 (stereo not drawn) | 3.8%
FC(F)(F)c1ccccc1NC(=S)N1CCN(Cc2ccc3c(c2)OCO3)CC1 | -0.82%
COc1ccc(OCC(O)Cn2c(Br)nc3c2c(=O)[nH]c(=O)n3C)cc1 (stereo not drawn) | -0.99%
CCOC(=O)/C(C#N)=C/Nc1cc(C(=O)OCC)cc2c(OC)c(OC)ccc12 | 26.4% (active)
CCCCOC(=O)Nc1ccc(S(=O)(=O)Nc2nccs2)cc1 | -2.11%
COCCNC(=O)C1CC2Cn3c(nc4cc(C)c(C)cc43)C2N1C (stereo not drawn) | 1.27%
CCOc1ccccc1NC1=C(Cl)C(=O)N(c2ccccc2)C1=O | 0.96%
O=C(NCCCn1ccnc1)C1CC(c2ccccc2Cl)=NO1 (stereo not drawn) | -2.77%
C=CC1CN2CCC1CC2c1[nH]c2ccccc2c1CCO (stereo not drawn) | -1.33%
O=C(Nc1cccc(Cl)c1)Nc1ccccc1C(=O)O | 2.52%
Cc1ccc2nsnc2c1S(=O)(=O)N1CCN(CCc2ccccc2)CC1 | -1.69%
O=C(O)c1ccc2c(c1Sc1ccccc1)C(=O)c1ccccc1C2=O | 7.96%
O=C(Nc1cccc([N+](=O)[O-])c1)c1ccccc1 | -2.61%
O=Cc1ccc(-c2cccc(C(=O)O)c2)o1 | 3.12%
FC(F)Oc1ccc(NC(=S)NCCc2ccccn2)cc1 | -3.82%

From PubChem BioAssay AID1376 (SRMLSC, 2008)
